# Laboratory results as given in the supplement of paper PMC10646978.
# ± gives the standard deviation.
# Tests used:
# Details in all cases: modulator concentration 10 µM
# [1] = test system: RAW-Dual (murine macrophage reporter line); experiment: NF-kB reporter (SEAP) activity fold change vs agonist alone; higher = enhanced NF-kB activity
# How it was run: (§1)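 RAW-Dual murine macrophage reporter cells were plated at 50 000 per well in 384-well plates, pin-transferred compound to 10 μM final, and pre-incubated for 1 hour at 37 °C before a PRR agonist was added and the cells incubated overnight. NF-κB activity was read from supernatant SEAP with QUANTI-Blue at 620 nm absorbance, and IRF activity from Lucia luciferase with QUANTI-Luc by luminescence. Each signal was expressed as fold change by dividing by the mean agonist-only control on the same plate. Two replicate plates were averaged, with errors obtained by propagation.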
# [2] = test system: RAW-Dual (murine macrophage reporter line); experiment: IRF reporter (Lucia luciferase) activity fold change vs agonist alone; higher = enhanced IRF activity
# How it was run: as §1
# [3] = test system: RAW-Dual (murine macrophage reporter line); experiment: viability score (confluency relative to resting cells, overnight) (fraction); higher = more viable, active = viable (0.7 or more)
# How it was run: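 Compound was added at a final 10 μM to RAW-Dual macrophages in 384-well plates and left overnight. Confluency was imaged with IncuCyte, and two masks were generated in IncuCyte software over all imaged wells. Each viability score is confluency relative to resting cells, and a compound met the cutoff only when both masks were above 70% of resting cells.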
# [4] = agonist: CpG ODN 1826 0.5 ug/mL
SMILES,"NF-kB reporter [1, 4]",NF-kB reporter ([1]; agonist: LPS 0.1 ug/mL),NF-kB reporter ([1]; agonist: MPLA […]),IRF reporter ([2]; agonist: 3'3'-cGAMP 10 ug/mL),IRF reporter ([2]; agonist: LPS 0.1 ug/mL),IRF reporter ([2]; agonist: MPLA […]),viability score [3]
O=c1cccnn1CC1CN(c2ncc(Br)cn2)C1,1.04 ± 0.32,1.08 ± 0.072,1.07 ± 0.096,0.964 ± 0.044,0.966 ± 0.17,1.05 ± 0.23,1 (active)
O=C(O)c1cc(NC(=O)c2ccc(Cl)c([N+](=O)[O-])c2)cc(C(=O)O)c1,1.08 ± 0.11,0.973 ± 0.064,1.02 ± 0.045,1.03 ± 0.19,1.04 ± 0.088,1.08 ± 0.17,1 (active)
Cl.N=C(N)NC(=O)c1nc(Cl)c(N)nc1N.O.O,0.856 ± 0.044,1.01 ± 0.087,1.05 ± 0.065,1.04 ± 0.048,1.2 ± 0.29,1.3 ± 0.46,0.984 (active)
COc1cc(CNCc2ccc3ccccc3c2)cc(OC)c1,1.26 ± 0.12,0.986 ± 0.1,1.24 ± 0.1,1.19 ± 0.35,0.906 ± 0.043,2.05 ± 0.17,0.589 (inactive)
Cc1ccc(OCCCOc2cccc3cccnc23)c(Br)c1,0.998 ± 0.071,1.01 ± 0.078,1.01 ± 0.027,0.829 ± 0.053,0.935 ± 0.13,0.981 ± 0.21,0.998 (active)
Cn1cnc2c(F)c(Nc3ccc(Br)cc3F)c(C(=O)NOCCO)cc21,0.822 ± 0.071,0.65 ± 0.052,0.666 ± 0.04,0.777 ± 0.045,1.17 ± 0.23,1.35 ± 0.45,0.248 (inactive)
Cc1ccc(N2C(=O)C(=CC3CC=CCC3)SC2=S)cc1 (centres undefined),0.652 ± 0.054,0.835 ± 0.039,0.817 ± 0.076,0.397 ± 0.022,1.04 ± 0.075,0.963 ± 0.1,0.973 (active)
Br.O=S(=O)(c1ccc(-c2csc(Nc3ccc(Br)cc3)n2)cc1)N1CCOCC1,0.967 ± 0.084,1.08 ± 0.091,1.1 ± 0.046,0.951 ± 0.17,1.14 ± 0.049,0.903 ± 0.059,0.999 (active)
CCC(=O)Nc1ccc(S(=O)(=O)N2CCCC(Cc3nc(C4CC4)no3)C2)c(C)c1 (centres undefined),0.885 ± 0.062,0.986 ± 0.1,1.01 ± 0.065,0.88 ± 0.048,1.21 ± 0.26,1.38 ± 0.51,0.961 (active)
COc1ccccc1N1CCN(CC(O)COc2cccc3ccccc23)CC1.Cl.Cl (centres undefined),0.595 ± 0.13,0.696 ± 0.13,0.725 ± 0.048,0.654 ± 0.03,1.17 ± 0.34,1.17 ± 0.22,0.97 (active)
N=C(N)Nc1nc(-c2ccccc2)c(-c2ccccc2)s1,0.98 ± 0.2,1.23 ± 0.18,1.29 ± 0.1,1.27 ± 0.06,1.26 ± 0.22,1.33 ± 0.19,1 (active)
Cc1cc2nc3sc(=Cc4ccc(F)cc4)c(=O)n3c2cc1C,0.99 ± 0.12,0.932 ± 0.12,1.04 ± 0.097,0.817 ± 0.03,1.07 ± 0.12,1.07 ± 0.13,1.03 (active)
O=C(c1ccc(F)c(F)c1Nc1ccc(I)cc1F)N1CC(O)([C@@H]2CCCCN2)C1,0.155 ± 0.0087,0.0529 ± 0.0032,0.123 ± 0.012,0.871 ± 0.029,4.08 ± 0.27,1.81 ± 0.16,0.0873 (inactive)
CCCC1CC(C(=O)NC(C(C)O)C2OC(SC)C(O)C(O)C2O)N(C)C1.Cl (centres undefined),0.947 ± 0.073,0.93 ± 0.072,0.924 ± 0.099,0.956 ± 0.031,1.24 ± 0.11,1.32 ± 0.17,1.04 (active)
COc1cc(C=NN2C(=O)c3cccc4cccc(c34)C2=O)cc(Br)c1OC,1.02 ± 0.08,1.12 ± 0.062,0.967 ± 0.062,1.01 ± 0.032,1.51 ± 0.29,1.13 ± 0.17,1.01 (active)
O=C(C=Cc1cccc([N+](=O)[O-])c1)NCCc1ccccc1,1.01 ± 0.17,1 ± 0.12,0.948 ± 0.12,0.963 ± 0.048,1.27 ± 0.24,1.32 ± 0.24,0.99 (active)
O=c1c(O)c(-c2cc(O)c(O)c(O)c2)oc2cc(O)cc(O)c12,1.51 ± 0.41,0.772 ± 0.04,0.968 ± 0.064,0.582 ± 0.035,0.894 ± 0.23,1.01 ± 0.21,0.908 (active)
Clc1nc(N2CCOCC2)nc(N(c2ccccc2)c2ccccc2)n1,0.889 ± 0.077,0.908 ± 0.086,1.08 ± 0.12,1.02 ± 0.049,1.41 ± 0.22,1.53 ± 0.42,1.03 (active)
CCC(C)C(=O)OC1CCC=C2C=CC(C)C(CCC3CC(O)CC(=O)O3)C21 (centres undefined),0.946 ± 0.11,0.83 ± 0.061,1 ± 0.094,0.941 ± 0.046,1.24 ± 0.23,1.33 ± 0.32,1.05 (active)
Cc1nc(C(=O)NCC(=O)O)c(O)c2ccc(Oc3ccccc3)cc12,0.856 ± 0.12,1.05 ± 0.39,0.94 ± 0.053,0.925 ± 0.04,1.09 ± 0.25,0.97 ± 0.28,0.996 (active)
CNC1CCC(c2ccc(Cl)c(Cl)c2)c2ccccc21.Cl (centres undefined),0.571 ± 0.096,0.765 ± 0.097,1.11 ± 0.25,0.52 ± 0.016,1.94 ± 0.19,2.12 ± 0.33,0.661 (inactive)
Cc1ccc(C=Nc2ccc(-c3ccc(N=Cc4ccc(C)o4)c(C)c3)cc2C)o1,0.837 ± 0.066,0.984 ± 0.087,1.01 ± 0.053,0.773 ± 0.097,0.929 ± 0.041,0.894 ± 0.075,0.991 (active)
O=c1[nH]c2ccccc2n1CCN1CCN(c2cccc(C(F)(F)F)c2)CC1,0.278 ± 0.037,0.403 ± 0.097,0.448 ± 0.028,0.953 ± 0.034,1.24 ± 0.34,1.51 ± 0.2,0.915 (active)
COc1c(OC)c2occc2c2oc(=O)ccc12,1.14 ± 0.32,0.86 ± 0.083,0.941 ± 0.059,0.551 ± 0.018,0.586 ± 0.17,0.67 ± 0.07,0.968 (active)
CS(=O)(=O)N(CC(=O)NCC1CCCO1)c1ccc(Cl)c(C(F)(F)F)c1 (centres undefined),0.751 ± 0.071,0.821 ± 0.039,1.01 ± 0.09,0.993 ± 0.046,1.35 ± 0.095,1.52 ± 0.15,0.998 (active)
COc1cc(C=C2NC(=O)NC2=O)cc(I)c1OCc1ccccc1,0.986 ± 0.082,1.09 ± 0.066,0.93 ± 0.098,1.05 ± 0.025,1.37 ± 0.15,1.12 ± 0.23,1.01 (active)
Br.CN(C)CCCC1(c2ccc(F)cc2)OCc2cc(C#N)ccc21 (centres undefined),0.81 ± 0.12,1.02 ± 0.29,0.95 ± 0.07,0.801 ± 0.043,1.37 ± 0.4,1.39 ± 0.24,0.979 (active)
